KDM5B inh = Primary screen for KDM5B Histone Demethylases FDH-coupled qHTS. Lysine-specific demethylase 5B (Homo sapiens), Q9UGL1. KDM5B demethylase, FDH-coupled NADH fluorescence (FDH is formaldehyde dehydrogenase). Potency, µM (doses to about 57.7 µM), most hits filed as inhibitors. 220,000 compounds, 2.6% hits. AID 1347165, 2019; active means well fitted inhibition curve with a large enough effect; inconclusive means small, poorly fitted or top-dose-only effect; inactive means no such curve, though single readings can be large or run the other way; further: potency means the concentration at half of the fitted maximal effect; 0% is about no effect; nearly all actives have a fitted effect of over 70% in size
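KDM5BΔAP (200 nM final) in 50 mM HEPES pH 7.5, 0.01% Tween-20 was preincubated 10 min at RT with compound over a concentration range. Substrate mix (H3K4me3 12.5 µM, α-KG 25 µM, Fe²⁺, ascorbate, NAD⁺, FDH) was added, and NADH fluorescence change over 30 min gave dose-response curves.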
IP6K1 inhibitor = Primary qHTS assay for small molecule inhibitors of Inositol hexaphosphate kinase 1 (IP6K1) | Inositol hexakisphosphate kinase 1 (Homo sapiens), Q92551 | IP6K1 kinase, ADP-Glo luminescence, 2 h; active compounds read low | activity change, % (series mostly up to about 58 µM) | 140,000 compounds, 0.81% hits; in the data active means activity change below about -25%; further: on the % scale 0 is the no-effect control and ±100 the full control effect
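ADP-Glo luminescence measures ADP made by human IP6K1 during a 2 h RT reaction with ATP/IP6 (mix at 1.3 mM/130 uM); top library doses 57.5 and 19.1 uM final.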
Active calls of the source: *; i = inactive; ? = inconclusive; . = not tested or not shown. In the library only some 2.7% were active in any assay of this set; here they are far more common.

SMILES | KDM5B inh | IP6K1 inhibitor
CC(C)CNc1ccc2c(n1)C(C)(C(=O)NC1CCC(O)CC1)CN(Cc1ccccc1)C2 (stereo unspecified) | i | -0.7
Cc1cccc(NC(=S)N/N=C/C2=CCC3CC2C3(C)C)c1C (stereo unspecified) | i | .
CCC(NC(=O)c1ccc(OC)c(OC)c1)c1cccs1 (stereo unspecified) | i | .
O=C(c1ccc(Cl)cc1)N1CCC(n2cc(-c3ccncc3)[nH]c2=O)CC1 | ? | -13.7
CC1(C(=O)NCc2ccncc2)CCCc2cnc(NCc3ccccc3)nc21 (stereo unspecified) | 35.5µM* | -1.0
c1ccc(CCN2CCNc3cc(-c4cn[nH]c4)ncc3C2)cc1 | ? | -11.7
COc1cc2c(cc1OC)C(C[C@H]1CN(C(=O)c3ccc(N(C)C)cc3)CC[C@H]1CC(=O)O)=NCC2 | 28.2µM* | 12.2
CCc1nnsc1C(=O)N(C)CCOc1cc(C)cc(C)c1 | i | .
COCCNC(=O)c1nc(-c2ccsc2)c2ccccn12 | 39.8µM* | -5.3
COc1ccc(-c2cc(-c3c(C)noc3C)c3cncn3c2)cc1OC | ? | -19.5
CCc1ccc(NC(=O)CSc2nc3c(c(=O)n2CCc2ccccc2)SCC3)cc1 | i | .
Cc1c(-c2ccccc2F)[nH]c2ccc(CNC(=O)C3CCCN(C(N)=O)C3)cc12 (stereo unspecified) | 28.2µM* | 25.6
CN1Cc2cccn2CC1CNC(=O)c1ccnn1C (stereo unspecified) | 22.4µM* | -1.4
O=C(NCC1CC1)c1cc2n(n1)CC(c1ccc3c(c1)OCO3)OC2 (stereo unspecified) | i | 11.1
CCOC(=O)C1CCN(C(=O)c2ccc3nc(-c4ccnc(Cl)c4)oc3c2)CC1 | . | 31.2
Cc1noc(-c2ccn3c(CNC(=O)c4ccc(F)c(Cl)c4)nnc3c2)n1 | 25.1µM* | 17.7
COCCCn1c(C)cc(C(=O)N2CC(COC)C3(CCNCC3)C2)c1C (stereo unspecified) | 31.6µM* | 13.4
CC(C)c1nc(OCC(=O)NCCc2ccccc2)c(C#N)c2c1CCCC2 | i | .
O=C(N/N=C/c1ccccc1[N+](=O)[O-])NC1CCCCC1 | i | .
O=C(COc1coc(CN2CCCCC2)cc1=O)NCc1ccccc1F | i | .
CNc1nc(-c2ccc(NC(C)=O)cc2F)cs1 | i | .
Cc1c(O)cccc1C(=O)N1CCCN(Cc2ccc(F)cc2)C(C(C)C)C1 (stereo unspecified) | i | 7.1
Cc1ccc2c(C(=O)NCc3ccc(F)c(Cl)c3)cc(NC(=O)C(C)C)cc2n1 | ? | 6.4
O=C(NCc1cccnc1)c1nc(-c2ccccc2)c2ccccn12 | i | 8.0
O=C(NCc1ccccc1)c1ccc2c(c1)n(Cc1ccc(F)cc1)c(=O)c1ccnn12 | ? | -13.7
SMILES | KDM5B inh | IP6K1 inhibitor
CCCc1cc(=O)[nH]c(SC(C)C(=O)NC(=O)NC2CCCCC2)n1 (stereo unspecified) | i | .
O=C(O)CCC(=O)N[C@H]1CCN2C(=O)c3cc(-c4cccc(C(F)(F)F)c4)ccc3NC(=O)[C@H]12 | i | -3.9
Cc1cccc(C(=O)N[C@@H](C)C(=O)N2CCN(c3ncccn3)CC2)c1 | i | .
Cc1ccc(NC(=O)Cn2ccn3nc(-c4ccc(F)cc4)c(CO)c3c2=O)cc1 | 22.4µM* | -1.8
O=C(Nc1nnc(N2CCCC2)s1)Nc1cc(F)ccc1F | i | -12.4
O=C(Cn1ccn2nc(-c3ccc(F)cc3)c(CO)c2c1=O)Nc1ccccc1Cl | 28.2µM* | 2.6
O=C(c1ccccc1)N1Cc2ccccc2CC2(CCCCN2Cc2ccncc2)C1 (stereo unspecified) | i | -12.7
Cc1ccccc1-c1nc2cnccn2c1NCCC(=O)N1CCCCC1 | 25.1µM* | 22.7
Cn1nc(C2CCNC2)c2c(C(=O)NCC(F)(F)F)cc(C3CC3)nc21 (stereo unspecified) | ? | 14.8
c1ccc(CCCNc2ncncc2-c2nc(-c3ccccc3)no2)cc1 | 28.2µM* | -10.6
O=C(NCc1nnc2cc(-c3nc(C4CC4)no3)ccn12)c1ccccc1 | i | 12.0
CNC(=O)C1(C)CN(Cc2ccccc2)Cc2ccc(N3CCOCC3)nc21 (stereo unspecified) | 35.5µM* | 1.5
O=C(O)CCc1ccnc(N2CCCC2)c1 | ? | 4.5
CCC(=O)N1CCc2cn(C)c3cccc(c23)C1 | ? | 12.2
COc1cc(CN(C(=O)c2cc(NC(C)=O)cc(NC(C)=O)c2)C2CC2)ccc1OC(F)F | i | .
Cc1noc(CN2CCc3nc(-c4ccc(F)cc4F)[nH]c3C2)n1 | 31.6µM* | 0.1
COc1cc(F)ccc1-c1cc(C(=O)NCc2ccnc(N)c2)c2c(c1)ncn2C | 35.5µM* | -0.5
COc1ccc(CNC(=O)c2ccc3nc(Cc4ccccc4F)oc3c2)c(OC)c1 | i | .
CN(Cc1ccc(CN2CCCC(O)(CO)C2)o1)S(C)(=O)=O (stereo unspecified) | i | 4.1
COc1cccc([S+](=O)([O-])N2CCC3(COc4ccccc4C(=O)N3)C2)c1 (stereo unspecified) | 31.6µM* | 19.9
COc1cc2c(cc1OC)C(C[C@H]1CN(C(=O)c3cccs3)CC[C@H]1CC(=O)O)=NCC2 | i | -3.4
CC(C)OCCCNC(=O)c1cc(-c2ccccc2F)nc2c1cnn2C | . | -1.6
CCOC(=O)[C@@H]1CN(C(=O)CCc2ccccc2)[C@H]2c3ccccc3O[C@@H]12 | . | 10.3
COc1ccccc1N1CCN(C(=O)c2cc(NC(=O)C(C)C)cc3nc(C)ccc23)CC1 | i | 12.7
CCc1noc(-c2cccn3c(CNC(=O)Cc4ccc(Cl)cc4)nnc23)n1 | 25.1µM* | -2.1
SMILES | KDM5B inh | IP6K1 inhibitor
COC(=O)CO[C@@H]1CO[C@H]2[C@@H]1OC[C@@H]2NC(=S)Nc1cc(C)cc(C)c1 | 28.2µM* | 24.3
Cc1cccc(N2C(=O)CSC23CCN(C(=O)C2CC2)CC3)c1 | 25.1µM* | 2.2
Cc1cccc(Cn2c(SCC(=O)Nc3ccccc3)nc3c2c(=O)n(C)c(=O)n3C)c1 | i | .
CCCNC(=O)Cn1ccn2nc3c(c2c1=O)CCCC3 | i | 28.6
CC(Sc1cc(Cl)ccc1Cl)C(=O)NC(C)c1ccccn1 (stereo unspecified) | i | .
O=C(NCc1cc2n(n1)CCCNC2)c1ccc(Cn2cnnn2)cc1 | i | 22.9
O=C1CN(C(=O)CCC(=O)N2CCc3nc4cc(-c5ccccc5)[nH]n4c(=O)c3C2)c2ccccc2N1 | ? | 15.0
COc1cc(CN2CCN(c3ncc(F)cn3)CC2)cc(Cl)c1OC | ? | 7.5
Cc1noc(C)c1-c1cc2c(cc(C)n2CCN(C)C)c(-c2ccnn2C)n1 | 35.5µM* | -16.0
CCC1CCCCN1CCNC(=O)CCc1cc2ccccc2[nH]c1=O (stereo unspecified) | ? | -3.6
CN(C)CCNC(=O)c1ccc2c(c1)C1(CCN(CC3CC3)C1)CN2Cc1ccccc1 (stereo unspecified) | 35.5µM* | -3.5
CC1=C[C@@H](CN2CCN(c3cnccn3)CC2)[C@H](C(C)C)C[C@H]1Cc1nnc(-c2ccccc2)o1 | 28.2µM* | -16.3
O=C1CC2(CCN(C(=O)c3ccccn3)CC2)Oc2ccccc21 | 31.6µM* | 5.1
CCCN1CCCCC12Cc1ccccc1CN(C(=O)CC)C2 (stereo unspecified) | ? | -5.3
